Laboratory results reported in PubChem BioAssay (NCI).
Several values for one entry are separate records, joined by “and”; a condition that tells them apart may be missing. Equal entries are not always repeated. About 83,000 compounds went through this panel and 20% of them were active in at least one assay; those are over-represented in the sample as a whole.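 Negative percent growth values reflect cell death: -40 means 40% of the cells present at the start died, and -100 means all died.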 Activity calls are given as the source filed them. Rule for the calls: active = growth percent below 10; inactive = the rest.

What was measured:
Assay in all cases: NCI-60 one-dose screen, 48 h (100 = growth as untreated, 0 = no growth, -100 = all killed)
Conditions in all cases: 10 µM unless noted
NCI-H23 lung = tested on: NCI-H23 lung
NCI-H226 lung = tested on: NCI-H226 lung
NCI-H322M lung = tested on: NCI-H322M lung
HOP-62 NSCLC = tested on: HOP-62 NSCLC
NCI-H460 lung = tested on: NCI-H460 lung
HOP-92 NSCLC = tested on: HOP-92 NSCLC
NCI-H522 lung = tested on: NCI-H522 lung
A549/ATCC NSCLC = tested on: A549/ATCC NSCLC
786-0 renal = tested on: 786-0 renal
COLO 205 colon = tested on: COLO 205 colon
DU-145 prostate = tested on: DU-145 prostate
K-562 leukemia = tested on: K-562 leukemia
MALME-3M melanoma = tested on: MALME-3M melanoma
MDA-MB-231 breast = tested on: MDA-MB-231 breast
RXF 393 renal = tested on: RXF 393 renal
SF-268 CNS = tested on: SF-268 CNS
SF-295 CNS = tested on: SF-295 CNS
SF-539 CNS = tested on: SF-539 CNS
UACC-257 melanoma = tested on: UACC-257 melanoma
M14 melanoma = tested on: M14 melanoma

Measured: growth

O=C1C=CC(=O)N1c1ccc2ccccc2c1
inactive: NCI-H23 lung 93.4% and 103% | NCI-H226 lung 97.6% and 111% | NCI-H322M lung 118% and 103% | HOP-62 NSCLC 101% | NCI-H460 lung 110% and 111% | HOP-92 NSCLC 81.8% and 84.1% | A549/ATCC NSCLC 99% | 786-0 renal 103% and 104% | DU-145 prostate 94.4% and 99.5% | K-562 leukemia 47% and 35.5% | MALME-3M melanoma 69.4% and 30.9% | MDA-MB-231 breast 111% and 96.5% | RXF 393 renal 83.3% and 102% | SF-268 CNS 100% and 105% | SF-295 CNS 112% and 99% | SF-539 CNS 108% and 93.6% | UACC-257 melanoma 92.5% and 91.1% | M14 melanoma 91.1% and 103%
active: NCI-H522 lung -58.9% and -24.2% | COLO 205 colon -58.5% and -42.5%

CON1CCC[C@]2(C)[C@H]3CC[C@@H]4[C@H]5[C@@H](O)C(C)(C)CC[C@]5(CO)CC[C@@]4(C)[C@]3(C)CC[C@H]2C1(C)C
inactive: NCI-H23 lung 102% | NCI-H226 lung 92.8% | NCI-H322M lung 109% | HOP-62 NSCLC 95.6% | NCI-H460 lung 102% | HOP-92 NSCLC 116% | NCI-H522 lung 84% | A549/ATCC NSCLC 94.2% | 786-0 renal 100% | COLO 205 colon 105% | DU-145 prostate 99% | K-562 leukemia 87% | MALME-3M melanoma 110% | MDA-MB-231 breast 90.5% | RXF 393 renal 112% | SF-268 CNS 100% | SF-295 CNS 102% | SF-539 CNS 106% | UACC-257 melanoma 97.5% | M14 melanoma 99.6%

COc1ccc(S(=O)(=O)Nc2cc(Sc3cccc4cccnc34)c(O)c3ccccc23)cc1
inactive: NCI-H23 lung 23.7% | NCI-H226 lung 41.2% | NCI-H322M lung 29.9% | HOP-62 NSCLC 45.8% | HOP-92 NSCLC 38.9% | A549/ATCC NSCLC 13.3% | 786-0 renal 28.5% | DU-145 prostate 19.5% | MDA-MB-231 breast 25% | RXF 393 renal 18.8% | SF-268 CNS 11.3% | SF-295 CNS 22.3%
active: NCI-H460 lung 4.45% | NCI-H522 lung -39% | COLO 205 colon -60.2% | K-562 leukemia -7.46% | MALME-3M melanoma 6.25% | SF-539 CNS -6.48% | UACC-257 melanoma -17% | M14 melanoma -13.4%

O=C1C(=C(O)c2ccccc2)C(=O)c2ccccc21
inactive: NCI-H23 lung 103% | NCI-H226 lung 104% | NCI-H322M lung 109% | HOP-62 NSCLC 99.5% | NCI-H460 lung 116% | HOP-92 NSCLC 88% | NCI-H522 lung 101% | A549/ATCC NSCLC 105% | 786-0 renal 95.6% | COLO 205 colon 121% | DU-145 prostate 104% | K-562 leukemia 95.4% | MALME-3M melanoma 103% | MDA-MB-231 breast 107% | RXF 393 renal 135% | SF-268 CNS 95.2% | SF-295 CNS 105% | SF-539 CNS 100% | UACC-257 melanoma 108% | M14 melanoma 102%

C#CCOc1cccc(Nc2ncc3ncn(C4CCN(C(=O)CCl)C4)c3n2)c1 (stereo not given)
inactive: NCI-H23 lung 45.2% [6.25 µM] | NCI-H226 lung 23.3% [6.25 µM] | NCI-H322M lung 78.6% [6.25 µM] | HOP-62 NSCLC 78.3% [6.25 µM] | NCI-H460 lung 72.1% [6.25 µM] | HOP-92 NSCLC 73% [6.25 µM] | A549/ATCC NSCLC 78.5% [6.25 µM] | DU-145 prostate 84% [6.25 µM] | MALME-3M melanoma 14.3% [6.25 µM] | SF-268 CNS 40.2% [6.25 µM] | SF-295 CNS 89% [6.25 µM] | SF-539 CNS 68.7% [6.25 µM] | UACC-257 melanoma 72.6% [6.25 µM] | M14 melanoma 24% [6.25 µM]
active: NCI-H522 lung -77.4% [6.25 µM] | 786-0 renal -4.37% [6.25 µM] | COLO 205 colon -84% [6.25 µM] | K-562 leukemia 5.61% [6.25 µM] | MDA-MB-231 breast 2.24% [6.25 µM] | RXF 393 renal -51.9% [6.25 µM]

CC(=O)c1nn(-c2ccccc2)/c(=N/N=Cc2cn(-c3ccccc3)nc2-c2cc3ccccc3oc2=O)s1
inactive: NCI-H23 lung 109% | NCI-H226 lung 105% | NCI-H322M lung 93.2% | HOP-62 NSCLC 101% | NCI-H460 lung 117% | HOP-92 NSCLC 94.7% | NCI-H522 lung 95.6% | A549/ATCC NSCLC 102% | 786-0 renal 105% | COLO 205 colon 117% | DU-145 prostate 107% | K-562 leukemia 98.5% | MALME-3M melanoma 104% | MDA-MB-231 breast 82.6% | RXF 393 renal 111% | SF-268 CNS 104% | SF-295 CNS 103% | SF-539 CNS 99.6% | UACC-257 melanoma 108% | M14 melanoma 97.4%

O=S(=O)(O)c1ccc(N=Nc2ccc(N=Nc3cccc4ccccc34)c(S(=O)(=O)O)c2)cc1
inactive: NCI-H23 lung 91.5% | NCI-H226 lung 90.1% | NCI-H322M lung 102% | HOP-62 NSCLC 107% | NCI-H460 lung 98.9% | HOP-92 NSCLC 83.4% | NCI-H522 lung 103% | A549/ATCC NSCLC 109% | 786-0 renal 107% | COLO 205 colon 100% | DU-145 prostate 109% | K-562 leukemia 104% | MALME-3M melanoma 107% | MDA-MB-231 breast 80.3% | RXF 393 renal 119% | SF-268 CNS 106% | SF-295 CNS 106% | SF-539 CNS 102% | UACC-257 melanoma 107% | M14 melanoma 99.5%
